Screening data (PubChem)
GC-A act: GC-A stimulated cGMP production enhancers – HEK293 GC-A cells, cGMP TR-FRET, EC30 ANP, primary screen. 0% at EC30 ANP, 100% saturating ANP. AID 1671463, 2021. activation, % at 10 µM. 370,000 compounds, 0.14% hits; in the data active means activation above about 40%
NPR2 activator: human GC-B receptor activators, primary screen, HEK293 GC-B cells, cGMP TR-FRET, EC30 CNP; AID 1920062, 2024; 0% at EC30 CNP, 100% saturating CNP; activation, % at 10 µM; Atrial natriuretic peptide receptor 2 (Homo sapiens), P20594; 370,000 compounds, 0.11% hits;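 active means activation at 10 µM reaching about 35% in either raw or pattern-adjusted values, limit read from the data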
PLCb3 inh: human PLC-beta3 inhibitors, primary screen, biochemical, fluorescence. Purified PLC-beta3, fluorogenic substrate. inhibition, % at 12.2 µM. 370,000 compounds, 0.18% hits. AID 720704, 2013; in the data active means inhibition above about 11%;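 further: 0% = median of compound wells on plate and 100% = full blocker control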
PLCg1 inh: PLC-gamma1 enzyme inhibitors, primary screen, biochemical, fluorescence, purified enzyme | 1-phosphatidylinositol 4,5-bisphosphate phosphodiesterase gamma-1 (Homo sapiens), P19174 | fluorogenic substrate | inhibition, % at 12.2 µM | 370,000 compounds, 0.84% hits | AID 720700, 2013; in the data active means inhibition above about 9.5%
Numbers without * were called inactive. Sampled rows, rich in hits. Any-hit rate of the full collection: about 1.2%.

SMILES	GC-A act	NPR2 activator	PLCb3 inh	PLCg1 inh
Cc1ccccc1NC(=O)CNC(=O)c1ccc(C(F)(F)F)cc1	0	1	-1	-3
N/C(=N\OC(=O)c1ccccc1Cl)c1cccnc1	10	-13	0	-1
C=CCNC(=S)Nc1c(C(=O)OC)[nH]c2cc(OC)ccc12	20	36*	-32	-14
OCCN1CCN(CCCN2c3ccccc3CCc3ccccc32)CC1	-19	-11	6	13*
O=C(CCN1CCC(c2ccccc2)C1)c1cccs1 (stereo not drawn)	52*	0	1	-1
Cc1ccc(S(=O)(=O)/N=C2\SC(CC(=O)Nc3ccc(F)cc3)C(=O)N2c2ccccc2)cc1 (stereo not drawn)	3	-6	11*	7
CCCn1cnc2c(Sc3c([N+](=O)[O-])ncn3C)nc(N)nc21	2	8	3	7
CCOC(=O)c1cc(-c2csc(COc3ccccc3Cl)n2)on1	63*	8	-6	0
Cc1cc(C)cc(NC(=O)CSc2nnc(-c3ccncc3)o2)c1	-9	-5	-8	5
COc1cc(OC)cc(C(=O)OCn2nnc3ccccc3c2=O)c1	3	-1	0	-1
CC(NC(=O)COC(=O)COc1ccc(C(=O)c2ccccc2)cc1)c1ccccc1 (stereo not drawn)	65*	8	-8	-2
COc1cc(C(=O)N/N=C/c2ccc(OC(=O)c3cccc(C)c3)cc2)ccc1O	1	-4	3	16*
CC1(C)Cc2c(sc3c2c(=N)n(Cc2ccco2)c(=O)n3Cc2ccc(Cl)cc2)CO1	24	35*	-7	-4
COc1ccc(C(=O)Nc2ccc3c(c2)nc(CN2CCCC2)n3C)cc1	5	1	-19	-10
O=C(COC(=O)COc1ccccc1[N+](=O)[O-])Nc1ccc2c(c1)OCO2	-2	-6	2	-1
Cc1noc(C)c1NC(=O)N(C)C[C@H]1Oc2ccc(NC(=O)C3CCCCC3)cc2C(=O)N([C@H](C)CO)C[C@@H]1C	-1	-2	0	-2
Clc1ccc(CNCC2CCCO2)cc1 (stereo not drawn)	3	7	-5	-1
CCN1C(=O)c2cccc3c(NC(=O)c4ccc(S(=O)(=O)N(C)C)cc4)ccc1c23	29	42*	-70	-58
COc1ccc(Br)cc1/C=N/Nc1cccc(C(=O)O)c1	0	6	-5	-5
COc1ccc(N(CC(=O)NCCc2ccccc2)C(=O)c2csnn2)cc1	-2	4	-3	3
O=C(CCCCCn1nnc2ccccc2c1=O)Nc1ccccc1F	-3	1	3	-1
CCCc1ccc(Oc2c(-c3ccc(O)c(C)c3O)n[nH]c2C)cc1	19	-1	-1	3
CCOC(=O)C1CCN(C(c2cccc(F)c2)c2sc3nc(C)nn3c2O)CC1 (stereo not drawn)	-2	3	4	4
Cc1cccc2sc(NC(=O)CN(C)S(=O)(=O)c3cccs3)nc12	42*	-1	-35	2
COc1ccccc1/C=C/C=N/Nc1cccc(C(=O)O)c1	54*	-2	-247	-167
SMILES	GC-A act	NPR2 activator	PLCb3 inh	PLCg1 inh
Cn1cc(-c2csc(C(C)(O)c3cccc(F)c3)n2)cn1 (stereo not drawn)	2	-6	-3	10*
COC(=O)[C@]12C[C@H](CC(=O)N3CCOCC3)C(=O)N(Cc3ccccc3)C1=C[C@H](C(C)C)O[C@@H]2C1CC1	-6	-10	5	1
O=C1C=CC(=O)N1CCCCCCN1C(=O)C=CC1=O	29	36*	-1	-1
Cc1cccc(C(=O)N2CCC(=O)N(C(COCc3ccccc3)Cc3ccccc3)CC2)c1 (stereo not drawn)	-2	3	1	15*
CCOC(=O)[C@]12CCC=C1N(Cc1ccccc1)C(=O)[C@H](CC(=O)N1CCCCC1)C2	1	-7	-3	-1
CCOc1ccc(Br)cc1S(=O)(=O)Nc1cccnc1	2	1	3	-2
COC(=O)c1sc(N)c(C(=O)OC)c1CSc1nnc(-c2ccccc2Cl)n1C	-4	1	-1	1
CC(C)(C)C1CCc2[nH]nc(C(=O)O)c2C1 (stereo not drawn)	0	-2	10	15*
